Screening results from PubChem.
TGFb SMAD3 inh – inhibitors of TGF-b signaling | HepG2 CAGA-GFP TGF-b/SMAD3 reporter, GFP fluorescence, 18 h; TGF-beta stimulated, 500 pg/mL final | Potency, µM (top dose mostly 46.1 µM), usual class: inhibitors | 410,000 compounds, 1.2% hits; also: nearly all actives have a fitted effect of over 65% in size
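Inhibition was scored as loss of TGF-beta-induced (500 pg/mL final, 18 hours, 37 degrees C) GFP in HEPG2 cells carrying a CAGA-GFP reporter, in DMEM with 1% FBS. Well GFP was summed per cell; Activity was normalised to unstimulated and stimulated DMSO wells, then concentration-response fitting.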
DT40 TDP1 CPT – growth inhibition of DT40 Tdp1-/-;hTDP1 cells with camptothecin (screen for TDP1 inhibitors) | Potency, µM (series often up to 46.2 µM), most hits filed as inhibitors | 420,000 compounds, 12% hits | chicken DT40 Tdp1-/-;hTDP1 cells + 20 nM CPT, ATP luminescence, 48 h; also: nearly all actives have a fitted effect of over 55% in size
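Chicken DT40 Tdp1-/- cells complemented with human TDP1, 400 cells/well, exposed to compounds plus 20 nM camptothecin for at least 48 h at 37 C; viability read as ATP content by CellTiter-Glo luminescence.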
IL1B secr inh – inhibitors of inflammasome signaling (IL-1 beta secretion). THP-1 LPS/ATP IL-1B secretion, AlphaLISA, 16 h; active compounds read low. 360,000 compounds, 4.7% hits. activity change, % at 57.5 µM; in the data active = activity change below about -50%; inconclusive = mostly about -30% to -49%
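Secreted IL-1B measured by AlphaLISA bead assay after 16 h compound exposure of THP-1 cells; compounds (final up to 57.5 uM) added 1 h before LPS (250 ng/mL) and ATP (1.25 mM) stimulation; lower signal means less secretion.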
TDP1 inh – blocks human tyrosyl-DNA phosphodiesterase 1; recombinant TDP1, AlphaScreen DNA substrate cleavage; Potency, µM (top dose mostly 130 µM), hits mostly inhibitors; 350,000 compounds, 0.28% hits; AID 485290; also: nearly all actives have a fitted effect of over 40% in size
Target sequence (Q9NUW8 whole entry, looked up): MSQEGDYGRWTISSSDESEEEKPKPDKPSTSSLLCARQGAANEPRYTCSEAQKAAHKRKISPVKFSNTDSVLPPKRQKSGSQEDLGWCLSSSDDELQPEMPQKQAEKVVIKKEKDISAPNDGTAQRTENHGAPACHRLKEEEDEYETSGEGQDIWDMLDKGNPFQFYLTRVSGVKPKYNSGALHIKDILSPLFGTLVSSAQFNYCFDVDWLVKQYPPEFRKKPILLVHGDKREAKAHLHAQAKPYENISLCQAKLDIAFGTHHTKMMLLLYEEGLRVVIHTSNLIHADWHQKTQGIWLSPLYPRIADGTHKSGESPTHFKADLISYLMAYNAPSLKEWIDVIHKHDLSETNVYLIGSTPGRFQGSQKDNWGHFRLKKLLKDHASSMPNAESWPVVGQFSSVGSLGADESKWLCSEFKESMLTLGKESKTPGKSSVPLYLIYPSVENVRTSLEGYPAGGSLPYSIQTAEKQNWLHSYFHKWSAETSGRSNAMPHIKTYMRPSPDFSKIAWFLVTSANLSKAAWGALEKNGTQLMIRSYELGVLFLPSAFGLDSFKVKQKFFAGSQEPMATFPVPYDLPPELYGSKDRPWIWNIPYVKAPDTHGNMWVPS
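Recombinant human Tdp1 (E. coli-expressed, 1 nM final) preincubated with compounds 15 min at room temperature, then 5'-biotin/3'-phosphotyrosine-FITC DNA substrate (15 nM final) added for 5 min. AlphaScreen beads (10 ug/ml final) added 10 min; cleavage lowers signal.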
HepG2 viability – kills HepG2 cells in TGF-b inhibitor counter-screen. HepG2 CAGA-GFP viability, ATP luminescence, 18 h. 410,000 compounds, 0.76% hits. Potency, µM (doses to about 46.1 µM), hits mostly cytotoxic. AID 588856
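HepG2 CAGA-GFP cells (1000/well, DMEM with 1% FBS) received compound, then TGF-beta at 500 pg/mL final, and were incubated 18 hours at 37 degrees C. Viability was read by CellTiter-Glo luminescence. Media-only wells were set as complete cell-killing and DMSO as no toxicity.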
TDP1 cell noCPT – qHTS for Inhibitors of human tyrosyl-DNA phosphodiesterase 1 (TDP1): qHTS in cells in absence of CPT; DT40 Tdp1-/- hTDP1 cells, no CPT, ATP luminescence, 48 h; Potency, µM (highest dose often 46.2 µM), usual class: inhibitors; 420,000 compounds, 15% hits; also: nearly all actives have a fitted effect of over 55% in size
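No-CPT arm: Tdp1-/-;hTDP1 DT40 cells (400/well) plus compounds, incubated ≥48 hr at 37 °C. Readout CellTiter-Glo luminescence.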
Large screens that a line does not name were inactive. Hits are enriched below; roughly 18% of the tested compounds scored in any of these assays. Unless noted, calls follow the shape of the dose curve; as a rule, active = well fitted curve in the direction sought with a large enough effect; inconclusive = small, poorly fitted or top-dose-only effect, or another doubt; inactive = no such curve, though single readings can be large; an effect the other way counts as inactive or inconclusive.

COc1ccc(Cl)cc1NC(=O)C(C)OC(=O)Cn1cc(C(F)(F)F)ccc1=O (stereo not drawn)	DT40 TDP1 CPT inconclusive
Cc1cc(NC(=O)CSc2nc(=O)cc(N)n2-c2ccc(Cl)cc2)no1	none
O=C(NCCCNC(=O)c1ccccn1)c1ccc(Cl)cc1	none (no result: TDP1 inh)
O=C(NN=C1CCCCCC1)c1cc(-c2ccccc2)nc2ccccc12	DT40 TDP1 CPT 16µM, TDP1 cell noCPT 15µM
Cc1cc(C(=O)COC(=O)c2cccc(NS(C)(=O)=O)c2)c(C)n1CC1CCCO1 (stereo not drawn)	none
CC(Nc1nc(-c2ccc3c(c2)NC(=O)CO3)cs1)c1ccccc1 (stereo not drawn)	TGFb SMAD3 inh inconclusive, DT40 TDP1 CPT 18µM, IL1B secr inh inconclusive, TDP1 cell noCPT 26µM
CCOC(=O)N1CCN(C(=O)CSCC(=O)Nc2nc(-c3ccccc3)cs2)CC1	DT40 TDP1 CPT 20.6µM, TDP1 cell noCPT inconclusive
CC(=O)Nc1ccc2cc3ccc(NC(C)=O)cc3nc2c1	DT40 TDP1 CPT inconclusive, HepG2 viability 13µM
COc1ccc(NC=O)c(C(=O)CCNC(C)=O)c1	none (no result: TGFb SMAD3 inh, DT40 TDP1 CPT, IL1B secr inh, HepG2 viability, TDP1 cell noCPT)
O=C(Nc1cccc(S(=O)(=O)N2CCOCC2)c1)c1cccc(S(=O)(=O)N2CCCCC2)c1	DT40 TDP1 CPT inconclusive, TDP1 cell noCPT inconclusive
Cc1ccc(OCC(=O)Oc2ccc(C)c(C)c2)cc1	TDP1 inh 50µM
O=C(c1ccc(Cl)c(S(=O)(=O)N2CCc3ccccc3C2)c1)N1CCN(c2ccccc2)CC1	DT40 TDP1 CPT 3.66µM, TDP1 cell noCPT inconclusive
COc1cc(Cl)ccc1OCc1cc(C(=O)N2C[C@]3(C)C[C@H]2CC(C)(C)C3)no1	TGFb SMAD3 inh inconclusive, DT40 TDP1 CPT inconclusive, TDP1 cell noCPT 16.4µM
Cc1ccc(C(=O)N2CCN(c3ccc(C(F)(F)F)cn3)CC2)c(C)c1	DT40 TDP1 CPT 16µM, TDP1 cell noCPT 21µM
COc1cc(N)c(Cc2nccc3cc(OC)c(OC)cc23)cc1OC	DT40 TDP1 CPT inconclusive, TDP1 cell noCPT inconclusive
CC(=O)Nc1ccc(C(C)=NNC(=O)C2CCCC2)cc1	none (no result: TDP1 inh)
O=C(Nc1ccc2oc(-c3ccc4ccccc4c3)nc2c1)c1cc(Cl)ccc1Cl	DT40 TDP1 CPT inconclusive, TDP1 cell noCPT inconclusive (no result: IL1B secr inh)
Cc1cc2nc(CCN3CCOCC3)n(S(=O)(=O)c3ccc(C(C)(C)C)cc3)c2cc1C	DT40 TDP1 CPT 18µM, TDP1 cell noCPT inconclusive
CCN(CC)c1ccc2c(Cl)c(Br)c(=O)oc2c1	TGFb SMAD3 inh inconclusive, DT40 TDP1 CPT 18µM, IL1B secr inh -100, TDP1 cell noCPT 23µM (no result: TDP1 inh)
COc1ccc(Br)cc1CNC(=O)c1ccc2nc(C(C)C)oc2c1	none (no result: IL1B secr inh)
COc1cc(Br)c(C(=O)c2nccc3cc(OC)c(OC)cc23)cc1OC	DT40 TDP1 CPT 23µM, TDP1 cell noCPT 18µM
CCN(C(=O)C1CCN(S(=O)(=O)c2cc(Br)cc3c2N(C(C)=O)CC3)CC1)c1cccc(C)c1	TGFb SMAD3 inh inconclusive, DT40 TDP1 CPT inconclusive, TDP1 cell noCPT 23µM (no result: IL1B secr inh)
Cc1ccc(NC(=O)/C=C/c2cccs2)c([N+](=O)[O-])c1	DT40 TDP1 CPT 13µM, TDP1 cell noCPT 23.1µM
C#CCN(C[C@@H]1[C@@H](OC(=O)NCc2ccco2)[C@@H](OC(=O)NCc2ccco2)Cn2c(=O)n(CCCCCC)c(=O)n21)S(=O)(=O)c1ccc(C)cc1	TGFb SMAD3 inh inconclusive, DT40 TDP1 CPT 15µM, IL1B secr inh -77, TDP1 cell noCPT 9.2µM (no result: TDP1 inh)
CN(CCc1ccccc1)C(=O)c1ccc(NC(=O)Cc2cccc(NC(=O)C3CCN(C(=O)C4CCCC4)CC3)c2)cc1	DT40 TDP1 CPT inconclusive, TDP1 cell noCPT 9.2µM (no result: TDP1 inh)
CCOC(=O)CSc1nc2ccccc2c(=O)n1CCc1ccc(OC)c(OC)c1	DT40 TDP1 CPT 13µM, TDP1 cell noCPT 11.6µM (no result: IL1B secr inh)
Cc1occc1-c1nnc(SCC(=O)NC2CC2)n1C(C)C	none
Cc1ccc(S(=O)(=O)N2CC(C(=O)O)=CC[C@H]2c2ccc(Cl)cc2)cc1	none
CCN(CC)CCCNc1nc2ccccc2c2nc(-c3ccncc3)nn12	DT40 TDP1 CPT inconclusive, IL1B secr inh -102, TDP1 cell noCPT 21µM (no result: TDP1 inh)
O=C(O)CCN1C(=O)C2C3C=CC(C2C1=O)C1C(=O)N(CCC(=O)O)C(=O)C31 (stereo not drawn)	none (no result: TDP1 inh)
CC(C)CCNC(=O)Cn1c(SCc2cccc(F)c2)nc2ccncc21	TDP1 cell noCPT inconclusive (no result: IL1B secr inh)
Cc1ccc(N(C(=O)COc2ccccc2C)S(=O)(=O)c2ccc(Cl)cc2)cc1	TGFb SMAD3 inh inconclusive, DT40 TDP1 CPT inconclusive, TDP1 cell noCPT inconclusive (no result: IL1B secr inh)
Cc1cccc(C)c1NC(=O)Cn1cc(C(=O)C2CC2)c2ccccc21	none (no result: IL1B secr inh)
CCOC(=O)N1CCN(C(=O)C[C@@H]2C[C@@]3(C(=O)OCC)CCC=C3N(Cc3ccco3)C2=O)CC1	none (no result: TGFb SMAD3 inh, TDP1 inh, HepG2 viability)
O=C1CC(=O)N(Cc2ccco2)C(=O)N1	TDP1 inh 10µM
Cc1ccc(CC(=O)N2CCN(c3ccc([N+](=O)[O-])cc3)CC2)cc1	DT40 TDP1 CPT inconclusive, TDP1 cell noCPT 7.3µM (no result: IL1B secr inh, TDP1 inh)
COc1ccc(-c2cc(C(F)(F)F)c3c(N)c(C(=O)NCCSC)sc3n2)cc1	DT40 TDP1 CPT inconclusive, TDP1 cell noCPT inconclusive (no result: TDP1 inh)
O=C(COC(=O)c1cc([N+](=O)[O-])ccc1N1CCOCC1)c1ccc(F)cc1	TDP1 cell noCPT inconclusive
COc1cc2ccnc(C=NO)c2cc1OC	DT40 TDP1 CPT 21µM, IL1B secr inh inconclusive, TDP1 cell noCPT 21µM (no result: TDP1 inh)
CC(C)c1ccc(N(CC(=O)NCCCN2CCOCC2)S(=O)(=O)c2ccccc2)cc1	DT40 TDP1 CPT 18.4µM, TDP1 cell noCPT 25.9µM
COc1cccc(/C=N/NC(=O)c2oc3nc(-c4ccccc4)cc(-c4ccco4)c3c2N)c1	IL1B secr inh -58, TDP1 cell noCPT 13µM (no result: TDP1 inh)
Cc1ccc(-c2nc3ccccn3c2Nc2ccc3c(c2)OCCO3)o1	DT40 TDP1 CPT inconclusive, TDP1 cell noCPT inconclusive (no result: IL1B secr inh)
CCc1n[nH]c2c1/C(=N\O)CC(C)(C)C2	none
CCOc1ccc(CCn2c(-c3ccco3)nc3ccccc3c2=O)cc1OCC	DT40 TDP1 CPT 1.3µM, IL1B secr inh -57.0, TDP1 cell noCPT 0.82µM
